# Measurements as given in article PMC7862700, “An all-to-all approach to the identification of sequence-specific readers for epigenetic DNA modifications on cytosine”.
# Assays:
# Assay in all cases: DAPPL (digital affinity profiling via proximity ligation, sequencing); 10 mM Tris-HCl pH 7.5, 50 mM NaCl, 1 mM DTT, 4% glycerol, room temperature, 30 min; GST-TFs on glutathione beads, 16-mer random dsDNA library, 0.1% formaldehyde crosslink after washing; high values mean tight binding
# FEV = target: T1, FEV (Homo sapiens, UniProt Q99581 1-238); conditions: protein: recombinant; tags: N-terminal GST; dsDNA, one strand shown
# T1 sequence: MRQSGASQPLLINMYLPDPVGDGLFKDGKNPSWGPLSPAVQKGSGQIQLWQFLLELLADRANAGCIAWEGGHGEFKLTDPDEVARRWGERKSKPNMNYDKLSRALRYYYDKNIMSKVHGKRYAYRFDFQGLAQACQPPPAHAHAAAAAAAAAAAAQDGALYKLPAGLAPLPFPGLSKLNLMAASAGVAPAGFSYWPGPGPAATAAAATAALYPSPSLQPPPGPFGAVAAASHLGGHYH
# Method in brief: (§1)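 Binding signal is each hexamer's read frequency for a factor divided by its frequency in the tag-only sample. The factors were GST-fused human transcription factors from yeast, captured on glutathione beads, DNA-barcoded and pooled with that sample. Pools were incubated with 200 nmole of a random double-stranded 16-mer DNA library in Tris/NaCl/DTT/glycerol buffer at room temperature for 30 min, then washed, crosslinked with 0.1% formaldehyde, proximity-ligated with BsaI/T4 ligase (1 h, 37 °C), PCR-amplified and sequenced on an Illumina NextSeq500.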
# ETV5 = ETV5 (Homo sapiens, UniProt P41161 1-510); conditions: protein: recombinant; tags: N-terminal GST; dsDNA, one strand shown
# ETV5, sequence (P41161 whole entry): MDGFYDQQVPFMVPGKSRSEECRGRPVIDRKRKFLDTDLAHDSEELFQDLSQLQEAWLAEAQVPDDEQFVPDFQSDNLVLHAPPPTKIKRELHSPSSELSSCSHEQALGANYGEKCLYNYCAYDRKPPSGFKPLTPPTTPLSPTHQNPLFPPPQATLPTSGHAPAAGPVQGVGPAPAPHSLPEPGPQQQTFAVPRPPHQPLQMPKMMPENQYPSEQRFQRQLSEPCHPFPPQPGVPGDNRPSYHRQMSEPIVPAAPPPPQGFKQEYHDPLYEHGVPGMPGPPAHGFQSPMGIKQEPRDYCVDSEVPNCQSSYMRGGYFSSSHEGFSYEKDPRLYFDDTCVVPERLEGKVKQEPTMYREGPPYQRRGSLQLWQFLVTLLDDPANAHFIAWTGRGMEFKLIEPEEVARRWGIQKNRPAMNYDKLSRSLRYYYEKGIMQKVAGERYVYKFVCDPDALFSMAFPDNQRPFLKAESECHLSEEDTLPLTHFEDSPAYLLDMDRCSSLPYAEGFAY
# Method in brief: as §1
# HSF1 = HSF1 (Homo sapiens, UniProt Q00613 1-529); conditions: protein: recombinant; tags: N-terminal GST; chain copies: 3; dsDNA, one strand shown
# HSF1, sequence (Q00613 whole entry): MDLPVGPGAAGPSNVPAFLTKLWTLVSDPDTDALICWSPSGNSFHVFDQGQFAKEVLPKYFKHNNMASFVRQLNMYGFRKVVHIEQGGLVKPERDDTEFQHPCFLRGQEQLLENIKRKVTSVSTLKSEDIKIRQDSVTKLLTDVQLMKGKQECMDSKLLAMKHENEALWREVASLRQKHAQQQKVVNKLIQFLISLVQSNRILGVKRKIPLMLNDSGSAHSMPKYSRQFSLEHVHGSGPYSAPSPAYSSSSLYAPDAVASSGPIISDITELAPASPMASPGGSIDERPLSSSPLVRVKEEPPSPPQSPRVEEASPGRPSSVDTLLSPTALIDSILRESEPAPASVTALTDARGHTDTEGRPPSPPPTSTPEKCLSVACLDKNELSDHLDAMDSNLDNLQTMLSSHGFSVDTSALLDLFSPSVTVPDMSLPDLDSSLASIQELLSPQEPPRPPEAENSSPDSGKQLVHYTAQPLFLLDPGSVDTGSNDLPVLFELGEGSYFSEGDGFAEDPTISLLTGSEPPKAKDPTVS
# Method in brief: as §1
# SPIC = target: T2, SPIC (Homo sapiens, UniProt Q8N5J4 1-248); conditions: protein: recombinant; tags: N-terminal GST; dsDNA, one strand shown
# T2 sequence: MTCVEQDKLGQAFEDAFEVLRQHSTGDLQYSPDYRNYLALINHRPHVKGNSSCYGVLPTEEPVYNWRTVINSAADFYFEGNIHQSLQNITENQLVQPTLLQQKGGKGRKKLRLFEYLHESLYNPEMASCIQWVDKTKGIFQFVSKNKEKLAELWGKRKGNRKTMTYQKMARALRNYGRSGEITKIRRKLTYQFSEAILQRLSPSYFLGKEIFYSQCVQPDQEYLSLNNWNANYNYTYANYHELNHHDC
# Method in brief: as §1
# ELF4 = ELF4 (Homo sapiens, UniProt Q99607 1-663); conditions: protein: recombinant; tags: N-terminal GST; dsDNA, one strand shown
# ELF4, sequence (Q99607 whole entry): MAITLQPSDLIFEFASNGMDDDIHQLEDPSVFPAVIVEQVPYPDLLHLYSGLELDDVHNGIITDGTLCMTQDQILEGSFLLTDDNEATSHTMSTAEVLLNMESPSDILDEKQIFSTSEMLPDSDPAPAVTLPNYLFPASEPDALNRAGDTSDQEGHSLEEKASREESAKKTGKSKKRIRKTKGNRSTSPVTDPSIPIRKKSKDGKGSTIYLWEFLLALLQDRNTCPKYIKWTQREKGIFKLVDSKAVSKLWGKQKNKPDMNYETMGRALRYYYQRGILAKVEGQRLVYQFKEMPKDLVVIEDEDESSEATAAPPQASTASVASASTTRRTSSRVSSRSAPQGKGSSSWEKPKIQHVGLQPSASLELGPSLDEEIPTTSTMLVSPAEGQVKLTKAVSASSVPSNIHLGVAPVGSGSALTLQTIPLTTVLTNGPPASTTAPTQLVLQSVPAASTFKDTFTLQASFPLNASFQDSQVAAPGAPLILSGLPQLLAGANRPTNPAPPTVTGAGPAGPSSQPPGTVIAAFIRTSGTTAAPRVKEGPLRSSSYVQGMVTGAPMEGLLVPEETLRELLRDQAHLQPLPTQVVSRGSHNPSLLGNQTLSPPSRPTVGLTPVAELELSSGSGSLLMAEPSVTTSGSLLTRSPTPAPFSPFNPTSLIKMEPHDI
# Method in brief: as §1
# ELK4 = target: T3, ELK4 (Homo sapiens, UniProt P28324-2 1-405); conditions: protein: recombinant; tags: N-terminal GST; dsDNA, one strand shown
# T3 sequence: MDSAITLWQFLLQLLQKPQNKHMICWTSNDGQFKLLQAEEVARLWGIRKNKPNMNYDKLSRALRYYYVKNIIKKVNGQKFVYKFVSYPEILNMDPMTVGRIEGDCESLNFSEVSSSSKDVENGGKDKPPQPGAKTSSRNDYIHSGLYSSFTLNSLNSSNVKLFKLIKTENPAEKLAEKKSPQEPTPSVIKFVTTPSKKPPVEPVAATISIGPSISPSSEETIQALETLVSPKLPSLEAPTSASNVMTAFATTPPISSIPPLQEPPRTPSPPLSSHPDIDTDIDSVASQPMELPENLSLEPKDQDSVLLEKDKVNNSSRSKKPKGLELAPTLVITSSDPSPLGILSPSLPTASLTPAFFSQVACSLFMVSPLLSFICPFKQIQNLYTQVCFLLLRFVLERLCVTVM
# Method in brief: as §1
# ETV2 = target: T4, ETV2 (Homo sapiens, UniProt O00321 1-342); conditions: protein: recombinant; tags: N-terminal GST; dsDNA, one strand shown
# T4 sequence: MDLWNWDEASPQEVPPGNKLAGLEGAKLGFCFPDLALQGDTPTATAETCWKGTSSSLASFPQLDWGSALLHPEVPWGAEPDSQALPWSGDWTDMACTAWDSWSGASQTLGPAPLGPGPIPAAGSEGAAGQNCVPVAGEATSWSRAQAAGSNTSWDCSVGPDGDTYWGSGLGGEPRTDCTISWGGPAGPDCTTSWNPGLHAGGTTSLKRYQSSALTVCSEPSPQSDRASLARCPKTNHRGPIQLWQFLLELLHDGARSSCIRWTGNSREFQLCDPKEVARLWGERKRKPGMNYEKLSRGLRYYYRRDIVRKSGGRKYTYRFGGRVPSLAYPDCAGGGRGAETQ
# Method in brief: as §1
# ELF3 = target: T5, ELF3 (Homo sapiens, UniProt P78545 1-371); conditions: protein: recombinant; tags: N-terminal GST; dsDNA, one strand shown
# T5 sequence: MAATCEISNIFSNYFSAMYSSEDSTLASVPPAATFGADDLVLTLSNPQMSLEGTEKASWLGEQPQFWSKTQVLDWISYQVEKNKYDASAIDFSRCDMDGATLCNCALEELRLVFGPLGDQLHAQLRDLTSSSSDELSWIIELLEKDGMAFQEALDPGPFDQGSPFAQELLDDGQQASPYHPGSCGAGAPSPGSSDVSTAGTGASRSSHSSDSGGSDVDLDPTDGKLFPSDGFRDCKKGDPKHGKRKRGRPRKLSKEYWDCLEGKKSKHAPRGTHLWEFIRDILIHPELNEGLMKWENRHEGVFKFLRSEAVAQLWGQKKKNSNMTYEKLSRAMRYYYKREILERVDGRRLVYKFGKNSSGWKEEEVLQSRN
# Method in brief: as §1
# CRX = CRX (Homo sapiens, UniProt O43186 1-299); conditions: protein: recombinant; tags: N-terminal GST; dsDNA, one strand shown
# CRX, sequence (O43186 whole entry): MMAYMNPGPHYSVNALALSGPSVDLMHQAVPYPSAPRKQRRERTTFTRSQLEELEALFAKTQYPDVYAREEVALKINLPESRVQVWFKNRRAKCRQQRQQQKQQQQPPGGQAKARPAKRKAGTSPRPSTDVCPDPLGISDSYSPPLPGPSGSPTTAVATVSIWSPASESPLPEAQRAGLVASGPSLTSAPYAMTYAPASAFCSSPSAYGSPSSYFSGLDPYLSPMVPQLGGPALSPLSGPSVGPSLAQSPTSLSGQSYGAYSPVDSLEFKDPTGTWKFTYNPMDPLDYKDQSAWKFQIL
# Method in brief: as §1
# ETV1 = ETV1 (Homo sapiens, UniProt P50549 1-477); conditions: protein: recombinant; tags: N-terminal GST; dsDNA, one strand shown
# ETV1, sequence (P50549 whole entry): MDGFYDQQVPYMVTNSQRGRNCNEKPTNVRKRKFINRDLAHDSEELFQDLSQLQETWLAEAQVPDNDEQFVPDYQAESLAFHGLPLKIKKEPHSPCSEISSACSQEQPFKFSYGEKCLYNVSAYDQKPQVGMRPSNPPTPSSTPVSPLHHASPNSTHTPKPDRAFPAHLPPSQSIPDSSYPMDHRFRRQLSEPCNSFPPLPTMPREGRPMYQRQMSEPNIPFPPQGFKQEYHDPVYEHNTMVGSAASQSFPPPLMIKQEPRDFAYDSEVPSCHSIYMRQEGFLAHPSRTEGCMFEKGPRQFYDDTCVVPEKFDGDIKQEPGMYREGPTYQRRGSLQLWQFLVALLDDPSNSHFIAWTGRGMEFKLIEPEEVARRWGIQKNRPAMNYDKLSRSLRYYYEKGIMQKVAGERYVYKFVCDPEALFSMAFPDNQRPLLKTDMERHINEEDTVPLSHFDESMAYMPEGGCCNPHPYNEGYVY
# Method in brief: as §1
# ERF = target: T6, ERF (Homo sapiens, UniProt P50548 1-548); conditions: protein: recombinant; tags: N-terminal GST; dsDNA, one strand shown
# T6 sequence: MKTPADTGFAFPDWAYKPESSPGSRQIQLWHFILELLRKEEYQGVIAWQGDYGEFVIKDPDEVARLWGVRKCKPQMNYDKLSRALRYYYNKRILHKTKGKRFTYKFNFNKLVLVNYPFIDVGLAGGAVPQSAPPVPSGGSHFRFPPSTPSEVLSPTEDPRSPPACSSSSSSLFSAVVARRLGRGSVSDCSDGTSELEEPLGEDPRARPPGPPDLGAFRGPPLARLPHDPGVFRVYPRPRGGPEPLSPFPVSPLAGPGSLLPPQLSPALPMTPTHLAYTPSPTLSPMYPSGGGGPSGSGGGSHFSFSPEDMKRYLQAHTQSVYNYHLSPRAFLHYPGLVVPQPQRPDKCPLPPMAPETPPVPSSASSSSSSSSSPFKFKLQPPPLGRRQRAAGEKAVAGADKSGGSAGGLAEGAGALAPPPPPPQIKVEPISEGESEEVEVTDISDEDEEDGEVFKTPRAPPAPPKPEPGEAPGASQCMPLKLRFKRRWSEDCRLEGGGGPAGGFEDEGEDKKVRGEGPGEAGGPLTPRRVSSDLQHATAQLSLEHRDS
# Method in brief: as §1
# ETV3L = target: T7, ETV3L (Homo sapiens, UniProt Q6ZN32 1-361); conditions: protein: recombinant; tags: N-terminal GST; dsDNA, one strand shown
# T7 sequence: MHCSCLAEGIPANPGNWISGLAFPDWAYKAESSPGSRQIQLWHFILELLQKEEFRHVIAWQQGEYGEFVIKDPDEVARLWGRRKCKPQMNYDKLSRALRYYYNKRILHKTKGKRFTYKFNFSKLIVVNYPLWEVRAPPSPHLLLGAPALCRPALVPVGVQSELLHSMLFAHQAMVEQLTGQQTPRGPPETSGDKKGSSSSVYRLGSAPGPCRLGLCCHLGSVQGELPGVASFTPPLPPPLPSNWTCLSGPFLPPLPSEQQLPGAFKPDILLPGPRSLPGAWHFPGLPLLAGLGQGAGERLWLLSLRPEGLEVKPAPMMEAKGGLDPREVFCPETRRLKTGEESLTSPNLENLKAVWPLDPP
# Method in brief: as §1
# ETS2 = target: T8, ETS2 (Homo sapiens, UniProt P15036 1-469); conditions: protein: recombinant; tags: N-terminal GST; dsDNA, one strand shown
# T8 sequence: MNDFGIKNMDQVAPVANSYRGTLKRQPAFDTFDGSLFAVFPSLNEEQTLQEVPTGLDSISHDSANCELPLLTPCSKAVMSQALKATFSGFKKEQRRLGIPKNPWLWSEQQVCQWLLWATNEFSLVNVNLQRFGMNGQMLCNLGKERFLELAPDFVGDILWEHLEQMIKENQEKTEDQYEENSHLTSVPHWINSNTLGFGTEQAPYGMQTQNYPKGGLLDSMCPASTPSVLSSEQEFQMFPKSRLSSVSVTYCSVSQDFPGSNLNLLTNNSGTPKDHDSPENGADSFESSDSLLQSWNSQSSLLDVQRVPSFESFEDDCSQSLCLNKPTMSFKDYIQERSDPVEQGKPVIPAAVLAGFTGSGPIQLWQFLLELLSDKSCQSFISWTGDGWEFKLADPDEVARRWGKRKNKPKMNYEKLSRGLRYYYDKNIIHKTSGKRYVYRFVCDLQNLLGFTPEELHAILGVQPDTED
# Method in brief: as §1
# SPDEF = target: T9, SPDEF (Homo sapiens, UniProt O95238 1-335); conditions: protein: recombinant; tags: N-terminal GST; dsDNA, one strand shown
# T9 sequence: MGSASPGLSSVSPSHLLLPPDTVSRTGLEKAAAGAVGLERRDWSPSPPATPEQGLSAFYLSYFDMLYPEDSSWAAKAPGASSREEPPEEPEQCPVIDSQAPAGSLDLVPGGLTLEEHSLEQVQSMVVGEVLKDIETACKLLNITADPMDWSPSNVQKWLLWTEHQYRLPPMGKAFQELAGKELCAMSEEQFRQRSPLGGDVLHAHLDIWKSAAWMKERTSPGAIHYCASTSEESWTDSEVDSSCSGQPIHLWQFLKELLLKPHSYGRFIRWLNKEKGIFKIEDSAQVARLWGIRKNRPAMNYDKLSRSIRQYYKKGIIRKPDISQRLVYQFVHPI
# Method in brief: as §1
# ETV7 = target: T10, ETV7 (Homo sapiens, UniProt Q9Y603 1-341); conditions: protein: recombinant; tags: N-terminal GST; dsDNA, one strand shown
# T10 sequence: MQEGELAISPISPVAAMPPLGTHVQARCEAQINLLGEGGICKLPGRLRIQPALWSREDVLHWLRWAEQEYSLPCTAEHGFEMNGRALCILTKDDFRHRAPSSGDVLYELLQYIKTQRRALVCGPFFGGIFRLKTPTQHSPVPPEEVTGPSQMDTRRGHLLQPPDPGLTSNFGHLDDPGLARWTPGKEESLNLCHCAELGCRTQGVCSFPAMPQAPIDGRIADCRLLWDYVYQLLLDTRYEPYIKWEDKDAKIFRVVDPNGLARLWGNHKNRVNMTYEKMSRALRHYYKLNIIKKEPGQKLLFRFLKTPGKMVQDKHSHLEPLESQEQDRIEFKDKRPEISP
# Method in brief: as §1
# ELF5 = target: T11, ELF5 (Homo sapiens, UniProt Q9UKW6-2 1-255); conditions: protein: recombinant; tags: N-terminal GST; dsDNA, one strand shown
# T11 sequence: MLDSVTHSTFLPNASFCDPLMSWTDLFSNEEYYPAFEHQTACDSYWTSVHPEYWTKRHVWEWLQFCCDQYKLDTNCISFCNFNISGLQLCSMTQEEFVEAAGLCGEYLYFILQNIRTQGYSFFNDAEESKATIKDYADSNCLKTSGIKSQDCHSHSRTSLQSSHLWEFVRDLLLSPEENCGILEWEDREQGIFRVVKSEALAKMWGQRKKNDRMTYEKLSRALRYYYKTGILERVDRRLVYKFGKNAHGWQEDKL
# Method in brief: as §1
# ETV3 = target: T12, ETV3 (Homo sapiens, UniProt P41162-2 1-143); conditions: protein: recombinant; tags: N-terminal GST; dsDNA, one strand shown
# T12 sequence: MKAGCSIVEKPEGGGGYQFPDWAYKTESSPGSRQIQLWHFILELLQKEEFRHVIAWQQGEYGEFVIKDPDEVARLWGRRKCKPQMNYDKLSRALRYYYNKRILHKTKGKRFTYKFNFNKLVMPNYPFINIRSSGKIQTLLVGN
# Method in brief: as §1
# ETV6 = ETV6 (Homo sapiens, UniProt P41212 1-452); conditions: protein: recombinant; tags: N-terminal GST; dsDNA, one strand shown
# ETV6, sequence (P41212 whole entry): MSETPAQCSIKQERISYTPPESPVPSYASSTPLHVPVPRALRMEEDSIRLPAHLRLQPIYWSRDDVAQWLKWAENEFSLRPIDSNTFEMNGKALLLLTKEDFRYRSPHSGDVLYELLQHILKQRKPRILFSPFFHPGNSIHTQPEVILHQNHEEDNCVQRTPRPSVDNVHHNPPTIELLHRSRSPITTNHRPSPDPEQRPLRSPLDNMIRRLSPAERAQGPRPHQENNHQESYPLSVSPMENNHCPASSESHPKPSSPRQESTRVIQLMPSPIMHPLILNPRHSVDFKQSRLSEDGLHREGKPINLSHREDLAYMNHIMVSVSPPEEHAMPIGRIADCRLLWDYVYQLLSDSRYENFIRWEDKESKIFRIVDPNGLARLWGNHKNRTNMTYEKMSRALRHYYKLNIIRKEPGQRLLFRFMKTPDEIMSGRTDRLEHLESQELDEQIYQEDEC
# Method in brief: as §1
sequence,measurement,setting,value
TTGCTG,binding signal,FEV,"1.13 fold enrichment (6-mer frequency, TF over GST control)"
same,binding signal,ETV5,"1.09 fold enrichment (6-mer frequency, TF over GST control)"
same,binding signal,HSF1,"1.23 fold enrichment (6-mer frequency, TF over GST control)"
same,binding signal,SPIC,"1.02 fold enrichment (6-mer frequency, TF over GST control)"
same,binding signal,ELF4,"1.35 fold enrichment (6-mer frequency, TF over GST control)"
same,binding signal,ELK4,"1.34 fold enrichment (6-mer frequency, TF over GST control)"
same,binding signal,ETV2,"1.42 fold enrichment (6-mer frequency, TF over GST control)"
same,binding signal,ELF3,"1.33 fold enrichment (6-mer frequency, TF over GST control)"
same,binding signal,CRX,"1.26 fold enrichment (6-mer frequency, TF over GST control)"
same,binding signal,ETV1,"1.39 fold enrichment (6-mer frequency, TF over GST control)"
same,binding signal,ERF,"1.28 fold enrichment (6-mer frequency, TF over GST control)"
same,binding signal,ETV3L,"1.26 fold enrichment (6-mer frequency, TF over GST control)"
same,binding signal,ETS2,"1.21 fold enrichment (6-mer frequency, TF over GST control)"
same,binding signal,SPDEF,"1.18 fold enrichment (6-mer frequency, TF over GST control)"
same,binding signal,ETV7,"1.37 fold enrichment (6-mer frequency, TF over GST control)"
same,binding signal,ELF5,"1.14 fold enrichment (6-mer frequency, TF over GST control)"
same,binding signal,ETV3,"1.23 fold enrichment (6-mer frequency, TF over GST control)"
same,binding signal,ETV6,"1.13 fold enrichment (6-mer frequency, TF over GST control)"
